DAX1 inh-1 – inhibitors of human orphan nuclear receptor DAX1 (NR0B1) | HEK293 Gal4-DAX1 luciferase reporter, luminescence | inhibition, % at 6.75 µM | hit rate 0.99% among 340,000;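 active = inhibition above the mean over all tested compounds plus 3 SD, cut at about 4.2% in these data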;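 note: 0% = DAX1-transfected cells with DMSO and 100% = empty-vector control cells with DMSO; inhibition shows as a rise in luminescence from relieved DAX1 repression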
Target sequence (P51843 207-470 limits assumed): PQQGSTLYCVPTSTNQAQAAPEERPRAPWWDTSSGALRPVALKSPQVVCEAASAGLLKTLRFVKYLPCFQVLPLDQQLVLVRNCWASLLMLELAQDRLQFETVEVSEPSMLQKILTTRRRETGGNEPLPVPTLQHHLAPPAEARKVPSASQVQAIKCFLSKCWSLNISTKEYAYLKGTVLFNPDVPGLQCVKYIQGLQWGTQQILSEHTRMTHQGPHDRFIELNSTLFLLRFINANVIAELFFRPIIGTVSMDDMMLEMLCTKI
hgDAF12 agonist – agonists of H. glycines DAF-12 nuclear receptor | HEK293 GAL4-hgDAF12 UAS-luciferase reporter, agonist luminescence; normalized to butyrate control | activation, % at 6.8 µM | hit rate 1.8% among 370,000;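 active = activation above a cutoff set at the mean of all screened compounds plus 3 SD, cut at about 10% in these data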;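 note: 0% = DMSO wells and 100% = sodium butyrate wells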
ssDAF-12 act – activates DAF-12 receptor from parasite S. stercoralis; hit rate 1% among 370,000; HEK293 ssDAF-12/GRIP1 lit1-tk-luc reporter, luminescence; % of 3 µM dafachronic acid response; activation, % at 6.8 µM;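 active = activation above the mean over all tested compounds plus 3 SD, cut at about 0.9% in these data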;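 note: 0% = DMSO-only wells and 100% = 3 µM delta7-dafachronic acid wells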
DAX1 inh-2 – blocks DAX1 repression of SF-1 activated StAR promoter; hit rate 1.1% among 370,000; inhibition, % at 6.8 µM; HEK293T StAR-luciferase reporter, SF-1/DAX-1 repression relief;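 active = inhibition above the mean over all tested compounds plus 3 SD, cut at about 3.6% in these data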;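 note: 0% = DAX-1 cells with DMSO and 100% = cells lacking DAX-1 with DMSO; higher inhibition means more luminescence from relief of DAX-1 repression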
hcDAF12 agonist – H. contortus DAF-12 activation, primary screen | HEK293 hcDAF-12 lit1-tk-luc reporter, luminescence; 0% DMSO, 100% Δ7-dafachronic acid | activation, % at 6.8 µM | hit rate 1.4% among 370,000;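 active = activation above the mean of all tested compounds plus 3 SD, cut at about 5.5% in these data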;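 note: 100% = response to 3 µM Δ7-dafachronic acid high control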
* marks the source's active call; other numbers are inactive results; nt = not tested or not shown. Most compounds without a hit are left out; they make up all but 4.1% or so of the library.

SMILES	DAX1 inh-1	hgDAF12 agonist	ssDAF-12 act	DAX1 inh-2	hcDAF12 agonist
Cc1cc(C)c(C#N)c(SCC(=O)Nc2cc(C)on2)n1	2	11*	0	3	3
O=C(Cn1nnc(-c2ccccc2F)n1)Nc1ccc(Cl)c(Cl)c1	nt	3	-1	0	-1
CCn1nc(C(=O)OCC(=O)NCC(C)C)c2ccccc2c1=O	0	3	-2	1	-1
O=C(N/N=C/c1ccccn1)c1sc2ccccc2c1Cl	0	1	-1	-1	0
CC1(C)CC(=O)C(c2c[nH]c3ccccc23)C(=O)C1	2	3	0	1	4
CSc1ccccc1OCc1cc(C(=O)N(C)Cc2nonc2C)no1	2	3	-1	4.0*	2
COc1cccc(NC(=O)N(C)C[C@H]2OCc3ccccc3-c3c(n(C)c4ccccc34)C(=O)N([C@H](C)CO)C[C@H]2C)c1	nt	-4	-1	-1	-2
Nc1ncnc2c1ncn2[C@@H]1O[C@H](C(=O)N2CCC[C@@H]2C(=O)OCc2ccccc2)[C@@H](O)[C@H]1O	nt	12*	-1	-1	-1
CC(Sc1ncccn1)C(=O)N1CCc2ccccc21 (stereo not given)	1	-1	-1	1	5.8*
CCOc1ccc(CNC(=O)c2cccc(NC(=O)C3=C(C)OCCS3)c2)cc1	-2	-1	-1	0	-4
FC(F)(F)c1cccc(N2CCN(C(=S)Nc3nccc4ccccc34)CC2)c1	nt	3	-1	nt	5
O=C1CCCCC1CCS(=O)(=O)NCc1ccccc1 (stereo not given)	nt	1	-1	1	1
COc1ccc(S(=O)(=O)n2ccc(-c3cnc(-c4ccccc4)s3)n2)cc1	1	3	-1	0	-2
CCOc1cc(-c2noc(-c3cccnc3)n2)ccc1OC	4.6*	1	-1	1	-1
Cc1ccc(S(=O)(=O)Nc2nc3ccccc3nc2NCc2ccco2)cc1	1	6	1.4*	3	6
Cc1c(-c2nc(-c3ccc(C(C)(C)C)cc3)no2)n(C)oc1=O	-1	12*	2.1*	3	5.7*
Cc1c(C(=O)OCC(C)(C)CN(C)C)oc2ccccc12	2	7	-1	4.0*	0
O=C(Nc1nnc(/C=C/c2ccccc2)s1)c1ccco1	-1	5	1.6*	0	0
CCn1c(C)nc2cc(C(=O)OC)ccc21	0	2	-1	1	1
COC(=O)[C@]12C[C@H](CC(=O)NCCc3ccccc3OC)C(=O)N(Cc3ccco3)C1=C[C@H](C(C)(C)C)O[C@@H]2C	nt	1	-1	-1	-3
COC(=O)C(O)(NC(=O)OCc1ccccc1)C(F)(F)F (stereo not given)	0	1	-1	0	-1
CN(C)C(=O)c1ccc(-c2n[nH]c(=O)c3ccccc23)cc1	4.8*	-1	-2	1	0
O=C(O)COc1ccc(Br)cc1/C=N\Nc1ccccn1	4.7*	nt	nt	nt	nt
COc1cccc(-c2cc3nc(NCc4cccnc4)n(C)c(=O)c3s2)c1	nt	9	1.0*	2	5
C=CCn1c(COc2ccc(C)cc2)nnc1SCC(=O)Nc1ccc(Oc2ccccc2)cc1	nt	1	-2	-1	-2
SMILES	DAX1 inh-1	hgDAF12 agonist	ssDAF-12 act	DAX1 inh-2	hcDAF12 agonist
NNC(=S)Nc1ccc(Cl)cc1	-1	3	0	0	1
CCc1ccc(-n2ncc(Cl)c(Oc3ccc(OC)cc3)c2=O)cc1	nt	0	-2	nt	-1
CC(=O)N1CCN=C1SCc1ccccc1Cl	5.0*	0	-1	0	-2
CCC[C@H](/C=C/C(=O)OC(C)(C)C)Sc1ccc(OC)cc1	nt	1	-1	0	0
Cn1cc(C=O)c2ccccc21	-1	1	1.3*	0	2
COC(=O)[C@]12C[C@H](CC(=O)N3CCCCC3)C(=O)N(Cc3ccccc3)C1=C[C@H](COCc1ccccc1)O[C@@H]2C	nt	-2	-1	0	-3
CCn1cc(Br)c(C(=O)Nc2ccc(Cl)cc2Cl)n1	0	1	1.0*	0	1
CN(C)c1ccc(/C=C2/NC(=O)NC2=O)cc1	1	11*	-1	1	3
CCCCCCCCN1C(=O)[C@@H](CC(=O)NCc2cccc3ccccc23)C[C@@]2(C(=O)OC)C1=C[C@H](C1CCCC1)O[C@@H]2C	nt	0	0	0	1
CC(=O)Nc1ccc2nc(C3CC3)n(Cc3ccc(Cl)cc3)c(=O)c2c1	4	8	0	3	2
Cc1cccc(C)c1NC(=O)c1cnccn1	0	-1	1.0*	0	-2
Cc1ccc(NC(=O)c2nnn(-c3ccc4c(c3)OCCO4)c2N)cc1	2	8	-1	1	0
Cc1cccc(NC(=O)CNC(=O)[C@H](CCc2ccccc2)NC(=O)[C@H]2O[C@@H](n3cnc4c(N)ncnc43)[C@H](O)[C@@H]2O)c1C	nt	-1	-1	1	0
COc1ccc(CNC(=O)OC2CC3CC2[C@H]2CCCCN2C3)cc1 (stereo not given in full)	nt	1	0	-1	-4
CC(=O)C1=C(O)C(=O)OC1c1ccc(Cl)cc1 (stereo not given)	4.4*	1	0	0	-1
Clc1cccc(-c2nc3c4ccccc4ccn3c2Cc2ccsc2)c1	nt	10	3.3*	2	6.0*
O=C(/C=C(\Nc1cc(Cl)c(Cl)c(Cl)c1)c1ccccc1)c1ccccc1	nt	7	1.5*	1	5
C[C@H]1COc2cc(N3CCSCC3)ccc2S(=O)(=O)N1C	nt	-1	-1	2	-1
Cn1nnc2c(NCc3ccco3)nccc21	1	1	-2	0	-1
Cc1cccc(OCc2nc(-c3nonc3N)no2)c1C	1	11*	-1	2	2
Nc1ccn([C@@H]2O[C@H](C(=O)N[C@H](Cc3ccccc3)C(=O)N3CCC(F)(F)CC3)[C@@H](O)[C@H]2O)c(=O)n1	nt	3	-1	1	-1
C(=N\Nc1ncnc2nc[nH]c12)/c1cccs1	5.7*	3	0	1	0
Cc1ccc(S(=O)(=O)Nc2nc3ccccc3nc2NCC2CCCO2)cc1C (stereo not given)	4.5*	0	-2	0	-2
O=C(CNc1ccccc1)Nc1ccc(F)cc1	2	11*	0.9*	3	5
COc1ccccc1C=NN=C(N)C(N)=NN=Cc1ccccc1OC	-1	2	0	-1	0
CCCCn1c(O)c2n(c1=O)Cc1ccccc1N=C2c1ccccc1	nt	-1	-1	-1	4
O=C(CC(=O)c1ccccc1)c1ccccc1	2	11*	-1	3.6*	1
C#CCOCCOCCOCCNc1nc(N2CCN(C(=O)[C@H]([C@@H](C)CC)n3cc(CCCCN)nn3)CC2)nc(N2CCN(C(=O)[C@H](Cc3ccc(O)cc3)n3cc(CCO)nn3)CC2)n1	nt	-2	-2	nt	-2

Screening results (PubChem)
